Measured values as given in PubChem BioAssay (NCI).
About 83,000 compounds went through this panel and 20% of them were active in at least one assay; those are over-represented in the sample as a whole.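 Single-dose data. Exposure time 48 hours. Values below 10 considered active.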 Values without a mark were called inactive. Activity calls are given as the source filed them.

Experiments:
Test in all cases: NCI-60 one-dose screen, 48 h (100 = growth as untreated, 0 = no growth, -100 = all killed)
Settings in all cases: 10 µM unless noted
SR leukemia = tested on: SR leukemia
RPMI-8226 leukemia = tested on: RPMI-8226 leukemia
OVCAR-8 ovarian = tested on: OVCAR-8 ovarian
OVCAR-5 ovarian = tested on: OVCAR-5 ovarian
OVCAR-4 ovarian = tested on: OVCAR-4 ovarian
SK-OV-3 ovarian = tested on: SK-OV-3 ovarian
IGROV1 ovarian = tested on: IGROV1 ovarian
OVCAR-3 ovarian = tested on: OVCAR-3 ovarian
HS 578T breast = tested on: HS 578T breast
NCI/ADR-RES ovarian = tested on: NCI/ADR-RES ovarian

| Structure (SMILES) | growth (SR leukemia) | growth (RPMI-8226 leukemia) | growth (OVCAR-8 ovarian) | growth (OVCAR-5 ovarian) | growth (OVCAR-4 ovarian) | growth (SK-OV-3 ovarian) | growth (IGROV1 ovarian) | growth (OVCAR-3 ovarian) | growth (HS 578T breast) | growth (NCI/ADR-RES ovarian) |
| --- | --- | --- | --- | --- | --- | --- | --- | --- | --- | --- |
| CCN1C(=O)N(CC)C2C1NN=c1s/c(=C\c3ccc(Cl)cc3Cl)c(=O)n12 (stereo not given) | 12.3% | 16.5% | 10.8% | 28.2% | 46.1% | 29.2% | 13.4% | -43.3% (active) | 15.8% | 5.65% (active) |
| Cc1nc2sc(C(=O)Nc3cccc(Cl)c3C)c(N)c2cc1C(=O)c1ccccc1 | 19.8% | 6.33% (active) | 9.81% (active) | 31.1% | 63.3% | 3.83% (active) | 28.6% | -19.1% (active) | 12.2% | 4.5% (active) |
| C[C@]12CC[C@@H]3c4ccc(O)c([N+](=O)[O-])c4CC[C@H]3[C@@H]1CCC2=O | 115% | 90.5% | 112% | 92% | 81.1% | 123% | 80.6% | 104% | 78% | 94.9% |
| C=C(C)[C@@H]1CC[C@]2(C(=O)NCCNCCN)CC[C@]3(C)[C@H](CC[C@@H]4[C@@]5(C)C/C(=C/c6ccncc6)C(=O)C(C)(C)[C@@H]5CC[C@]43C)[C@@H]12 | 95.4% | 90.5% | 101% | 103% | 89.9% | 109% | 87.6% | 97.9% | 86.7% | 101% |
| Cc1nn(-c2ccccc2)c(Oc2ccccn2)c1-c1nc2ccccc2s1 | 33.9% | 97.5% | 102% | 93.4% | 98.7% | 97.5% | 90.6% | 102% | 110% | 98.1% |
| CCOP(=O)(OCC)c1nc(-c2ccccc2)oc1NCc1cccnc1 | 102% | 101% | 106% | 101% | 112% | 106% | 100% | 110% | 109% | 105% |
| COc1ccc(CC(C#N)c2cc3ccccc3[nH]2)cc1 (stereo not given) | 96.1% | 71.4% | 90.8% | 94.1% | 95.4% | 94.4% | 94.7% | 92% | 90.8% | 92.8% |
| N#Cc1nc(-c2ccccc2)oc1S(=O)(=O)N1CCOCC1 | 1.09% (active) | 76.5% | 59.8% | 103% | 84.2% | 103% | 88.5% | 15% | 107% | 98.7% |
| Cn1cc(-c2nc(-c3c[nH]c4ccncc34)cs2)c2ccccc21 | -9.5% (active) | -29% (active) | 49.4% | 71.8% | 52.1% | 77.3% | 67.3% | 85.8% | 90.1% | 86.4% |
| Clc1ccc(Nc2nnc(COc3ccccc3)c3ccccc23)cc1 | -20.6% (active) | -25.3% (active) | 5.02% (active) | 23.1% | 18.1% | 9.17% (active) | 16.1% | -35.1% (active) | 14.4% | -1.13% (active) |
| O=C(CSc1nc2ccc([N+](=O)[O-])cc2[nH]1)Nc1cccc(C(F)(F)F)c1 | 14.5% | -11.8% (active) | 13.8% | 63.5% | 12% | 27.1% | 41% | 20.7% | 24.8% | 21.9% |
| O=C(N/N=C/c1ccc(F)cc1)c1ccc(C(F)(F)F)nc1Nc1cccc(C(F)(F)F)c1 | -30.5% (active) | -49.8% (active) | 9.33% (active) | -7.78% (active) | -6.96% (active) | -7.48% (active) | -19.6% (active) | -7.4% (active) | -5.72% (active) | -22.9% (active) |
| O=S(=O)(NCCNc1nccc(-c2c(-c3cccc(F)c3)nc3occn23)n1)c1ccc(Br)cc1 | 65.6% | 62.3% | 80.2% | 93.8% | 93.9% | 99.8% | 57.7% | 90.1% | 74.6% | 89.8% |
| COc1cc(-c2nc(SCCC(C)C)nc(Nc3ccccc3Cl)c2C#N)cc(OC)c1OC | 102% | 101% | 101% | 89.7% | 90.2% | 120% | 91.6% | 105% | 95.6% | 101% |
| S=C(Nc1ccc(-c2nc(N3CCOCC3)c3cccn3n2)cc1)Nc1cccnc1 | 36.7% | 19% | 14.8% | 35.2% | 43.2% | 21.5% | 11% | 39.6% | 12.8% | 26.3% |
| Cc1ccc(-c2nc3nc(-c4ccc(F)cc4)nc(N4CCNCC4)c3o2)cc1 | -29.5% (active) | -47.2% (active) | -50.1% (active) | -14.6% (active) | -77.1% (active) | 107% | 42% | -94.7% (active) | -5.74% (active) | -19.1% (active) |
| O=C(Nn1c2c(sc1=NCc1ccccc1)C(=O)c1ccccc1C2=O)c1cc2ccc1CCc1ccc(cc1)CC2 | 48.3% | 59% | 46.3% | 118% | 47.7% | 72.9% | 53% | 51.1% | 72.2% | 64.3% |
| COc1ccc(/C=N/NC(=O)CCN2c3ccccc3Sc3ccccc32)cc1 | 33.8% | 94% | 99.3% | 86.3% | 89.6% | 97.1% | 66.3% | 76.4% | 85.9% | 69.4% |
| C/C(Nc1ccc(Cl)c(Cl)c1)=C1\CCOC1=O | 83.6% | 61.3% | 102% | 87.5% | 72.4% | 121% | 83.8% | 100% | 98% | 86.7% |
| O=C(Nc1nn(-c2ccc(Cl)cc2Cl)nc1-c1ccccc1)c1ccccc1 | 46% | 75.7% | 103% | 92% | 106% | 117% | 95% | 90.7% | 105% | 106% |
| O=C(c1cc2ccccc2o1)c1nn(-c2ccccc2)/c(=N/N=Cc2cn(-c3ccccc3)nc2-c2cc3ccccc3oc2=O)s1 | 72.7% | 90.9% | 97.5% | 105% | 93.3% | 127% | 99.1% | 100% | 99.8% | 96.5% |
| CCc1ccc(C(=O)/C=C/C23c4ccccc4C(c4ccccc42)C2C(=O)NC(=O)C23)cc1 (stereo not given) | 0.497% (active) | -35.1% (active) | -20% (active) | 15.7% | 37.5% | 38.6% | 0.604% (active) | -59.7% (active) | 41% | 4.03% (active) |
| Cc1cc(Cl)ccc1NC(=O)c1cc2ccccc2cc1O | 3.8% (active) | 6.82% (active) | 7.81% (active) | 30.5% | 22% | 36.7% | 17.9% | -3.47% (active) | -7.72% (active) | 4.6% (active) |
| Cc1ccc(Cc2cnc(NC(=O)c3cc(Br)cs3)s2)cc1 | 18.2% | 53.2% | 82.7% | 94.2% | 77.3% | 64.9% | 49.6% | 61.9% | 73.2% | 33.5% |
| CC(C)=CCC[C@](C)(O)[C@H]1CC[C@]2(C)[C@@H]1CC[C@@H]1[C@@]3(C)Cc4nccnc4C(C)(C)[C@@H]3CC[C@]12C | 43.7% | 43.2% | 101% | 89.9% | 90.1% | 84.1% | 104% | 90.3% | 97.6% | 83.6% |
| O=[N+]([O-])c1ccc(-c2nc(N3CCOCC3)c3c4c(sc3n2)CCCC4)cc1 | 76.4% | 109% | 99.8% | 95.4% | 92.2% | 81.2% | 75.2% | 93.8% | 90.7% | 102% |
